ELG1 genotox = genotoxicity induction in ELG1-luciferase HEK293T cells; Potency, µM (doses to about 46 µM), inactives show at the top dose activity change, positive = activation, actives largely listed as activators; AID 504466; HEK293T ELG1-luciferase reporter, luminescence, 16 h; 1.3% of 330,000 active; also: % of control where 0% means no effect; nearly all actives have a fitted effect of over 60% in size
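Genotoxic stress is detected as increased luminescence from luciferase-tagged ELG1 in HEK293T cells, measured with ONE-Glo after a 16 hr treatment at 37 °C.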
NPC1 promoter act = NPC1 promoter activation. AID 485313. 2.4% of 320,000 active. Huh7 NPC1 promoter luciferase reporter, 24 h. Potency, µM (highest dose often 9.22 µM), for the others: at the top dose activation, hits mostly activators; also: % of control where 0% means no effect; nearly all actives have a fitted effect of over 60% in size
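NPC1 promoter–luciferase Huh7 cells; 24 h compound; luminescence.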
FLuc modulator = firefly luciferase modulation, counter-screen for miR-21 project; P08659; purified FLuc, Km substrates, luminescence inhibition; Potency, µM (series often up to 57.5 µM), inactives show at the highest dose activity change, negative = inhibition, hits mostly inhibitors; 6.9% of 360,000 active;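 also: plate controls were vehicle for no effect and reference inhibitor for full effect; nearly all actives have a fitted effect of over 55% in size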
Target sequence (P08659 whole entry, looked up): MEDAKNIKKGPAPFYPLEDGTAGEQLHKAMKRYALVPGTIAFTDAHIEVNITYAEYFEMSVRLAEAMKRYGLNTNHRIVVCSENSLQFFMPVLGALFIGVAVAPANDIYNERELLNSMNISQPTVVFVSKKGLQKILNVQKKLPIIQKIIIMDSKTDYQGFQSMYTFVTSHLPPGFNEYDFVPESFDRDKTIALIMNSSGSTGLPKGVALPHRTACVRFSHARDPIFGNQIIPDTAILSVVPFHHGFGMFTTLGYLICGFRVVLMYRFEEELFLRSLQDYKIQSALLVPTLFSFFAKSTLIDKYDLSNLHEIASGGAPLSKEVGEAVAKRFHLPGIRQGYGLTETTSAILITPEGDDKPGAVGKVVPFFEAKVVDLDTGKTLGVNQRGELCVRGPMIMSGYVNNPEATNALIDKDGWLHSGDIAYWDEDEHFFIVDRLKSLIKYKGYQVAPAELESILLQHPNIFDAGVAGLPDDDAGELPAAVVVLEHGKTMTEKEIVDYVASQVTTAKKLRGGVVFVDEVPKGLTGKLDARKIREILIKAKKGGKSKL
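Purified P. pyralis luciferase, 10 nM final, with Km-level 10 uM D-luciferin and 10 uM ATP in 50 mM Tris acetate pH 7.5, 10 mM Mg acetate, 0.01% Tween-20, 0.05% BSA; 6-point qHTS titration about 60 µM downward; luminescence read.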
ELG1 repair inh = blocks ELG1-dependent DNA repair in HEK293T cells | HEK293T ELG1-luciferase reporter, luminescence, 16 h; DNA damage induced by 5-fluorouridine | Potency, µM (top dose mostly 46.1 µM), for inactives: at the highest dose activity change, negative = inhibition, hits mostly inhibitors | 2.3% of 330,000 active | AID 504467; also: % is scaled to controls: 0 for no effect and ±100 for the full control effect; nearly all actives have a fitted effect of over 55% in size
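5-Fluorouridine DNA damage + compound/DMSO, 2,000 cells/well, 16 h, 37 °C/5% CO2. ONE-Glo, 30 min RT, luminescence. Readout = decrease in reporter signal.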
Rab9 promoter act = activates the Rab9 promoter | Huh7 Rab9 promoter-luciferase reporter, luminescence, 24 h | 2.8% of 320,000 active | Potency, µM (doses to about 9.22 µM), inactives show at the highest dose activation, negative = inhibition, usual class: activators; also: % of control where 0% means no effect; nearly all actives have a fitted effect of over 60% in size
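Stable Rab9-luc Huh7, 1500 cells/well, 2 h settle; cmpd in DMSO, 24 h, 37 °C/5% CO2; luciferase reagent 10 min RT; luminescence.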
SMN2 splice enh = SMN2 splice variant enhancement | HEK293 SMN2-luciferase splicing reporter, luminescence, 30-36 h | Potency, µM (top dose mostly 46.1 µM), for the others: at the highest dose activity change, positive = activation, actives largely listed as activators | 2.8% of 210,000 active | AID 1458; also: % of control where 0% means no effect; nearly all actives have a fitted effect of over 55% in size
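HEK293 cells carry an SMN2 […]–luciferase reporter in which exon 7 inclusion puts luciferase in frame. Cells were plated 10-12 h before compound addition, then incubated 30-36 h at 37C. ONE-Glo luminescence was read; sodium butyrate at 4.5 mM final served as control.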
Starred values were filed as active, the others as inactive; [ ] = remark or other dose. Hits are enriched below; roughly 9.2% of the tested compounds scored in any of these assays. Calls follow the shape of the dose curve; as a rule, active = well fitted curve in the direction sought with a large enough effect; inconclusive = small, poorly fitted or top-dose-only effect, or another doubt; inactive = no such curve, though single readings can be large; an effect the other way counts as inactive or inconclusive. Potency is read from the fitted curve at half-maximal effect.

Screening Cc1ccc(NC(=O)C(=O)N2CCCC2)cc1Cl returned ELG1 genotox inconclusive, NPC1 promoter act 3.2µM*, FLuc modulator 2.1µM*, ELG1 repair inh inconclusive, Rab9 promoter act 2.8µM* and SMN2 splice enh 10µM*.
O=C(Nc1ccc(F)cc1Cl)C1Cc2ccccc2N1C(=O)c1ccccc1 (stereo not drawn) was read as FLuc modulator -5%.
Screening CCN(CC(=O)Nc1ccc(NC(C)=O)cc1)C(=O)c1cn(-c2ccccc2)nc1-c1cccs1 returned ELG1 genotox -7%, NPC1 promoter act 0%, FLuc modulator 21µM*, ELG1 repair inh inconclusive and Rab9 promoter act -3%.
`C=CCn1c(-c2ccccc2)c[nH]c1=S` gave ELG1 genotox 13µM*, NPC1 promoter act 24%, FLuc modulator 27µM*, ELG1 repair inh inconclusive, Rab9 promoter act 28% and SMN2 splice enh -2%.
`Fc1ccccc1C1CCN(Cc2nc(CC3CC3)no2)C1` (stereo not drawn) gave ELG1 genotox inconclusive, NPC1 promoter act inconclusive, FLuc modulator 17µM*, ELG1 repair inh inconclusive and Rab9 promoter act inconclusive.
Screening O=C(O)CCSc1ccc2ccccc2n1 returned ELG1 genotox 9%, NPC1 promoter act 0%, FLuc modulator 24µM*, ELG1 repair inh inconclusive, Rab9 promoter act 3% and SMN2 splice enh -9%.
`COc1ccc(-c2cc(C(=O)N3CCOCC3)no2)cc1` gave ELG1 genotox 0.41µM*, NPC1 promoter act 0.35µM*, FLuc modulator 1.5µM*, ELG1 repair inh inconclusive and Rab9 promoter act 0.45µM*.
CC(=O)Oc1ccc(C(=O)Cc2ccccn2)c(O)c1 was read as ELG1 genotox 1%, NPC1 promoter act -1%, FLuc modulator 17µM*, ELG1 repair inh inconclusive, Rab9 promoter act -3% and SMN2 splice enh -5%.
Screening Cc1ccc2c(c1)c1c(n2CCc2ccc(C)nc2)CCN(C)C1 returned ELG1 genotox -1%, NPC1 promoter act -3%, FLuc modulator 5%, ELG1 repair inh 1% and Rab9 promoter act -1%.
For O=[N+]([O-])c1ccc(S(=O)(=O)N2CCn3cccc3C2c2ccc(Br)cc2)cc1 (stereo not drawn) the results were FLuc modulator 4%.
For COC(=O)C1CN(C(=O)COc2ccc(Cl)cc2C)c2ccccc2O1 (stereo not drawn) the results were ELG1 genotox 1%, NPC1 promoter act -2%, FLuc modulator inconclusive, ELG1 repair inh 7% and Rab9 promoter act 1%.
Screening COc1cccc(-c2cc(C(F)(F)F)nc(-n3cc(Cl)cn3)n2)c1 returned ELG1 genotox -14%, NPC1 promoter act 0%, FLuc modulator 2%, ELG1 repair inh inconclusive, Rab9 promoter act -3% and SMN2 splice enh -42%.
COc1ccccc1NC(=O)c1csc2c1CCC(C)C2 (stereo not drawn) was read as ELG1 genotox 16%, NPC1 promoter act inconclusive, FLuc modulator inconclusive, ELG1 repair inh 6% and Rab9 promoter act 29%.
`COc1ccc2nc(N3C(=O)CC(Cc4ccc(C)cc4)C3=O)sc2c1` (stereo not drawn) gave ELG1 genotox -1%, NPC1 promoter act 0%, FLuc modulator inconclusive, ELG1 repair inh -8%, Rab9 promoter act -2% and SMN2 splice enh -7%.
CC1CCC(NC(=O)COC(=O)c2n[nH]c(=O)c3ccccc23)CC1 (stereo not drawn) was read as ELG1 genotox 11%, NPC1 promoter act -2%, FLuc modulator -1%, ELG1 repair inh inconclusive and Rab9 promoter act 1%.
For Fc1ccc(-c2nnn3c2nc(NCc2ccccc2)c2ccccc23)cc1 the results were ELG1 genotox 0%, NPC1 promoter act 5%, FLuc modulator 4%, ELG1 repair inh 0%, Rab9 promoter act -4% and SMN2 splice enh -1%.
Screening Cc1ccccc1OCc1nc2c3cnn(C)c3ncn2n1 returned ELG1 genotox 5.8µM*, NPC1 promoter act 4µM*, FLuc modulator inconclusive, ELG1 repair inh inconclusive, Rab9 promoter act 2.8µM* and SMN2 splice enh inconclusive.
`Cc1ccc(C2NC(=O)NC3=C2CCc2ccccc23)cc1` (stereo not drawn) gave ELG1 genotox inconclusive, NPC1 promoter act inconclusive, FLuc modulator 3µM*, ELG1 repair inh inconclusive, Rab9 promoter act 18% and SMN2 splice enh -23%.
For C=CCn1c(C)cc(C2=NNC(=Nc3ccc(C)cc3)SC2)c1C the results were ELG1 genotox 6%, NPC1 promoter act inconclusive, FLuc modulator inconclusive, ELG1 repair inh inconclusive, Rab9 promoter act inconclusive and SMN2 splice enh 21%.
CCc1nc(Nc2ccc(O)cc2)c2oc3ccccc3c2n1 was read as ELG1 genotox -8%, NPC1 promoter act 14%, FLuc modulator 19µM*, ELG1 repair inh 16µM* and Rab9 promoter act 9%.
For COc1ccc(NC(=O)C(C)N2c3cccc4cccc(c34)S2(=O)=O)cc1 (stereo not drawn) the results were ELG1 genotox 1%, NPC1 promoter act -5%, FLuc modulator 4%, ELG1 repair inh inconclusive, Rab9 promoter act -4% and SMN2 splice enh -50%.
For CCc1ccc(-c2nc(SCC(=O)NC3CC3)n[nH]2)cc1 the results were ELG1 genotox inconclusive, NPC1 promoter act -2%, FLuc modulator 13µM*, ELG1 repair inh inconclusive and Rab9 promoter act 15%.
Screening CC(C)C(NS(=O)(=O)c1ccc2c(c1)C(C)(C)C(=O)N2C)C(=O)NCc1ccccc1Cl (stereo not drawn) returned ELG1 genotox 1%, NPC1 promoter act -1%, FLuc modulator 0%, ELG1 repair inh 6% and Rab9 promoter act 5%.
`O=C(Nc1cc(Cl)ccc1N1CCOCC1)c1ccc(Br)o1` gave ELG1 genotox 1.2µM*, NPC1 promoter act 3.2µM*, FLuc modulator 0.85µM*, ELG1 repair inh inconclusive and Rab9 promoter act 0.56µM*.
`CCN(CC)c1ccc2cc(C(N)=O)c(=N)oc2c1` gave ELG1 genotox inconclusive, NPC1 promoter act 3%, FLuc modulator 24µM*, ELG1 repair inh inconclusive, Rab9 promoter act 12% and SMN2 splice enh 17%.
O=C(OCC(=O)N1CCCCCC1)c1cccs1 was read as ELG1 genotox inconclusive, NPC1 promoter act inconclusive, FLuc modulator 13µM*, ELG1 repair inh inconclusive, Rab9 promoter act inconclusive and SMN2 splice enh inconclusive.
Cc1cc(C(=O)C(=O)Nc2nncs2)c(C)n1-c1ccc(Cl)cc1 was read as FLuc modulator -12%.
Screening O=C(O)CCC(=O)N1CCN(c2ccc(C(=O)c3ccc(F)cc3)cc2)CC1 returned ELG1 genotox -1%, NPC1 promoter act -1%, FLuc modulator inconclusive, ELG1 repair inh -1%, Rab9 promoter act 1% and SMN2 splice enh -14%.
